Reference: PubChem BioAssay (EPA / NIEHS)
Several values for one entry are separate records, joined by “and”; a condition that tells them apart may be missing. Equal entries are not always repeated. The source holds several records for some structures; these can differ, active in one and inactive in another. Activity calls are given as the source filed them. The calls were made as follows: active = hit-call score of the fitted dose curve at least 0.9, where 1 is the maximum; inactive = score below 0.9.

Tests used:
[1] = APR_HepG2_NuclearSize_72hr: Apredica 72-hour HepG2 Assay for Nuclear Size (AID 2282925); conditions: high-content imaging, actives raise or lower the signal
Procedure, shortened: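 Nuclear size was read by high-content imaging of Hoechst 33342 stain after formaldehyde fixation. Compounds ran 72 h on HepG2 at 0.39 to 200 uM, with final DMSO 0.5% v/v. Curves fitted both directions relative to DMSO control.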

[2] = ATG_CRE_CIS: Attagene CIS-FACTORIAL HepG2 Assay for human cAMP Responsive Element (CRE) binding protein 3 (AID 2282926); conditions: HepG2 CRE cis-reporter, Attagene multiplexed mRNA; actives raise or lower the signal
Procedure, shortened: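 Assay format: transient reporter transfection of HepG2, 24 h treatment, total RNA isolation with DNase I step. Reporter abundance read by fluorescence after PCR and capillary separation; DMSO-normalised gain or loss fitting.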

[3] = target: CCAAT/enhancer-binding protein beta (Homo sapiens) (UniProt P17676); assay: ATG_C_EBP_CIS: Attagene CIS-FACTORIAL HepG2 Assay for human CCAAT/Enhancer Binding Protein (C/EBP) beta (AID 2282927); conditions: HepG2 Attagene cis-factorial transcription factor reporter; actives raise or lower the signal
CCAAT/enhancer-binding protein beta (Homo sapiens), sequence (P17676 whole entry, looked up): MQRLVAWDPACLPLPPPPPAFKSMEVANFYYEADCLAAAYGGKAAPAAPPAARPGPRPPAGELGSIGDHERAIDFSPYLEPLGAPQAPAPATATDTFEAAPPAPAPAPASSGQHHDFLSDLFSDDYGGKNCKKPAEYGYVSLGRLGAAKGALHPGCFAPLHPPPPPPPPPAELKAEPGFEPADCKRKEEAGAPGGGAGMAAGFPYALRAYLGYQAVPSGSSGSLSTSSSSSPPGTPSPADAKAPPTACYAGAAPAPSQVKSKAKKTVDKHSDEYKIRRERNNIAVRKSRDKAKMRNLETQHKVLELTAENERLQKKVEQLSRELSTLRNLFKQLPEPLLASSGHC
Procedure, shortened: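 Changes in reporter mRNA, rather than exogenous chimeric receptor activity, reflect native C/EBP signalling in transfected HepG2 cells dosed for 24 h; transcripts are detected by RT-PCR and capillary electrophoresis.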

[4] = ATG_CMV_CIS: Attagene CIS-FACTORIAL HepG2 Assay for human CMV (Internal Marker) (AID 2282928); conditions: HepG2 CMV promoter reporter, transcription factor profiling; actives raise or lower the signal;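 also: endpoint acts as a background internal control marker rather than a target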
Procedure, shortened: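 24 h chemical treatment, HepG2 with transient multi-reporter transfection; RNA → oligo(dT) RT → PCR → 6-FAM extension → HpaI digest → CE fluorescence. Bidirectional fit, DMSO negative control.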

[5] = ATG_DR4_LXR_CIS: Attagene CIS-FACTORIAL HepG2 Assay for human Liver X Receptor (LXR), DR4 submotif (AID 2282929); conditions: HepG2 Attagene DR4 cis-reporter, mRNA transcription; actives raise or lower the signal
Procedure, shortened: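 HepG2, transient MRTU transfection, cis-element (DR4) promoter; 24 h compound exposure; total RNA → oligo(dT) RT → PCR → 6-FAM primer extension → HpaI cut → CE. Gain/loss vs DMSO, bidirectional fit.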

[6] = target: Aryl hydrocarbon receptor (Homo sapiens) (UniProt P35869); assay: ATG_Ahr_CIS: Attagene CIS-FACTORIAL HepG2 Assay for human Aryl Hydrocarbon Receptor (Ahr) (AID 2282930); conditions: HepG2 AhR cis-factorial reporter transcription; actives raise or lower the signal
Aryl hydrocarbon receptor (Homo sapiens), sequence (P35869 whole entry, looked up): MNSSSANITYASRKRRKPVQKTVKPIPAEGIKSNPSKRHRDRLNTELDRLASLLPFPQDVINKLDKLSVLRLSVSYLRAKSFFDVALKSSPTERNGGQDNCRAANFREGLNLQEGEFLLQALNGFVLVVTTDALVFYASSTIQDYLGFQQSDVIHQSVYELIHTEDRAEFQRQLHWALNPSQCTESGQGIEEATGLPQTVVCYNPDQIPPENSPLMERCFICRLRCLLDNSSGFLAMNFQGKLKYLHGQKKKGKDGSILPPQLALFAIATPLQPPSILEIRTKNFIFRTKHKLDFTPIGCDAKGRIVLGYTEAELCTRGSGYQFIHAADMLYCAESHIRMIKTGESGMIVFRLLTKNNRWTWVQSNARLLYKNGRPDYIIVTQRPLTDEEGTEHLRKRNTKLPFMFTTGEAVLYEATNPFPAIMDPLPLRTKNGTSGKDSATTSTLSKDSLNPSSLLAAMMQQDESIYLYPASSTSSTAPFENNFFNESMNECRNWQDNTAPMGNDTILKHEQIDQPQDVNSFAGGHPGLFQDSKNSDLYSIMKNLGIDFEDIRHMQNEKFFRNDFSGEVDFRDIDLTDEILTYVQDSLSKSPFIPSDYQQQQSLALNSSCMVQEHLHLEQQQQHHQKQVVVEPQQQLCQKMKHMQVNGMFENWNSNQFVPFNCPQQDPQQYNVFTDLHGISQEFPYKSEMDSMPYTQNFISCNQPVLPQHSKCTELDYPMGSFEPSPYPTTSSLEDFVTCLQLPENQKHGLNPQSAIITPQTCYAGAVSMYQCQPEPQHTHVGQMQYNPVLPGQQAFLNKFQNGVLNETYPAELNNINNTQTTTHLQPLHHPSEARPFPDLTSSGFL
Procedure, shortened: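 HepG2, transient MRTU (cis) transfection, 24 h exposure. RNA → cDNA → PCR → 6-FAM primer extension → HpaI 2 h 37 C → CE. Fit: bidirectional, DMSO baseline.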

[7] = ATG_AP_1_CIS: Attagene CIS-FACTORIAL HepG2 Assay for human Activator Protein 1 (AP-1) (AID 2282931); conditions: HepG2 Attagene cis-factorial AP-1 reporter mRNA; actives raise or lower the signal
Procedure, shortened: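 Transient MRTU transfection of HepG2 → 24 h chemical treatment → RNA isolation, RT-PCR, 6-FAM labelling, HpaI digest → capillary electrophoresis. Fit: bidirectional, DMSO negative control.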

[8] = ATG_AP_2_CIS: Attagene CIS-FACTORIAL HepG2 Assay for human Activator Protein 2 (AP-2) (AID 2282932); conditions: HepG2 AP-2 cis-reporter, Attagene transcription factor profiling; actives raise or lower the signal
Procedure, shortened: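 Transiently transfected HepG2 cells are exposed to chemical for 24 h. Reporter transcripts are then measured as fluorescence following RT-PCR and capillary separation, and gain- or loss-of-signal is fitted relative to DMSO.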

[9] = ATG_BRE_CIS: Attagene CIS-FACTORIAL HepG2 Assay for human Bone Morphogenetic Protein (BMP) Response Element (BRE) (AID 2282933); conditions: HepG2 BMP response element reporter, Attagene transcription factor profiling; actives raise or lower the signal
Procedure, shortened: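 Transient MRTU transfection of human HepG2 liver cells; 24 h compound treatment; total RNA isolated, reverse-transcribed, PCR-amplified, 6-FAM labelled, HpaI-cut, capillary electrophoresis. DMSO = negative control/baseline, bidirectional fit.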

[10] = target: Retinoic acid receptor alpha (Homo sapiens) (UniProt P10276); assay: ATG_DR5_RAR_CIS: Attagene CIS-FACTORIAL HepG2 Assay for human Retinoic Acid Receptor Alpha (RARE), DR5 submotif (AID 2282934); conditions: HepG2 Attagene cis-factorial RARE DR5 reporter, mRNA; actives raise or lower the signal;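 as to AC50: reporter responds to endogenous RAR alpha beta and gamma in HepG2 not RARA alone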
Retinoic acid receptor alpha (Homo sapiens), sequence (P10276 whole entry, looked up): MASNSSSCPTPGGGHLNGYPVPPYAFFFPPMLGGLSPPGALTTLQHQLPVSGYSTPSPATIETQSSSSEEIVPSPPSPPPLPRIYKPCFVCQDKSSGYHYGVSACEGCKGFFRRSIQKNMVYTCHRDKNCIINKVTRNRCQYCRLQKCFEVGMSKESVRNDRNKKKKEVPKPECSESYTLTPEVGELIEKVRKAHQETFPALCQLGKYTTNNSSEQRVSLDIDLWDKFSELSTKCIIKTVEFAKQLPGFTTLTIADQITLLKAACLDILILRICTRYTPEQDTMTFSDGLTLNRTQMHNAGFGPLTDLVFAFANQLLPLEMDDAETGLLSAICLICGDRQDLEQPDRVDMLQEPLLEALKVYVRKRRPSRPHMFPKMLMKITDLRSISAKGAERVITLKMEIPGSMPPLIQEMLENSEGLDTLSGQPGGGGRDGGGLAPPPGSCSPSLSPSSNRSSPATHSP
Procedure, shortened: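 HepG2, transient cis-reporter transfection, 24 h exposure. mRNA readout: RT-PCR, FAM label, HpaI cut, capillary electrophoresis. DMSO baseline, gain/loss fitting.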

Compound	outcome [1]	AC50 [2]	AC50 [3]	AC50 [4]	outcome [4]	AC50 [5]	outcome [5]	outcome [6]	AC50 [7]	outcome [7]	outcome [8]	outcome [9]	outcome [2]	outcome [3]	AC50 [9]	AC50 [10]	outcome [10]	AC50 [6]	AC50 [1]	AC50 [8]
CC1=C(/C=C/C(C)=C/C=C/C(C)=C/C(=O)O)C(C)(C)CCC1	inactive	52.4 µM (active) and 3.28 µM (active)	6.62 µM (active) and 193 nM (active)	75.8 µM (active)	inactive	0.763 µM (active)	inactive	inactive	42 µM (active)	inactive	inactive	inactive	–	–	–	–	–	–	–	–
CCC(=C(c1ccc(O)cc1)c1ccc(OCCN(C)C)cc1)c1ccccc1	inactive	–	–	5.22 µM (active) and 7.1 µM (active)	inactive	9.72 µM (active) and 2.37 µM (active)	inactive	inactive	–	inactive	inactive	inactive	inactive	inactive	10.5 µM (active)	11.1 µM (active)	inactive	–	–	–
C#C[C@]1(O)CC[C@H]2[C@@H]3CCC4=CC(=O)CC[C@@H]4[C@H]3CC[C@@]21C	inactive	–	–	–	inactive	–	–	inactive	–	inactive	inactive	inactive	inactive	inactive	–	–	inactive	71.5 µM (active) and 50 µM (active)	–	–
COc1cc(CCC(=O)CC(=O)CCc2ccc(O)c(OC)c2)ccc1O	inactive	–	–	–	inactive	–	inactive	inactive	–	inactive	inactive	inactive	inactive	inactive	–	–	inactive	–	–	–
CCCCCCCCCCCCCCCS(=O)(=O)Oc1ccccc1	inactive	–	–	–	inactive	–	inactive	inactive	–	inactive	inactive	inactive	inactive	inactive	–	–	inactive	–	–	–
COCC(C)OCC(C)O (centres undefined)	inactive	–	–	–	inactive	–	inactive	inactive	–	inactive	inactive	inactive	inactive	inactive	–	–	inactive	–	–	–
CCCCCCCCCCCCN1CCCC1=O	inactive	–	–	–	inactive	–	inactive	inactive	–	inactive	inactive	inactive	inactive	inactive	–	–	inactive	–	–	–
CCCCOCCO	inactive	–	–	–	inactive	–	inactive	inactive	–	inactive	inactive	inactive	inactive	inactive	–	–	inactive	–	–	–
CCCCCCCC(=O)O	inactive	–	–	–	inactive	–	inactive	inactive	–	inactive	inactive	inactive	inactive	inactive	–	–	–	–	–	–
Cc1oc(-c2ccccc2)nc1CCOc1ccc(C[C@H](Nc2ccccc2C(=O)c2ccccc2)C(=O)O)cc1	inactive	–	–	–	inactive	–	inactive	inactive	–	inactive	inactive	–	inactive	inactive	11 µM (active)	–	inactive	–	–	–
CN(C)C=O	inactive	–	–	–	inactive	–	inactive	inactive	–	inactive	inactive	inactive	inactive	inactive	–	–	inactive	–	–	–
CN1CCN(c2ccccc2/C=C2\SCCN(c3ccc(Cl)c(Cl)c3)C2=O)CC1	–	–	–	–	inactive	–	inactive	inactive	–	inactive	inactive	inactive	inactive	inactive	–	–	inactive	–	5.01 µM (active)	–
O=[N+]([O-])c1ccc(O)cc1	inactive	–	–	–	inactive	–	inactive	inactive	–	inactive	inactive	inactive	inactive	inactive	–	–	inactive	–	–	–
OCCC(F)(F)C(F)(F)C(F)(F)C(F)(F)C(F)(F)C(F)(F)F	inactive	154 µM (active)	146 µM (active)	145 µM (active)	inactive	182 µM (active)	inactive	inactive	77.3 µM (active)	inactive	inactive	inactive	inactive	inactive	–	–	inactive	–	–	–
CC[C@H](C)[C@@H](C(=O)O)n1sc2ccccc2c1=O	inactive	–	–	–	inactive	–	inactive	inactive	–	inactive	inactive	inactive	inactive	inactive	–	–	inactive	–	–	–
CC(=O)CC(C)(C)O	inactive	–	–	–	inactive	–	inactive	–	–	inactive	inactive	inactive	inactive	inactive	–	–	inactive	–	–	–
OCCC(F)(F)C(F)(F)C(F)(F)C(F)(F)C(F)(F)C(F)(F)C(F)(F)C(F)(F)F	inactive	26.3 µM (active) and 124 µM (active)	–	–	inactive	40.1 µM (active)	inactive	inactive	39.1 µM (active)	inactive	inactive	inactive	–	inactive	–	–	–	–	–	–
CCCCCCCCC(=O)O	inactive	–	–	–	inactive	–	inactive	inactive	–	inactive	inactive	inactive	inactive	inactive	–	–	inactive	–	–	–

Compound	outcome [1]	AC50 [2]	AC50 [3]	AC50 [4]	outcome [4]	AC50 [5]	outcome [5]	outcome [6]	AC50 [7]	outcome [7]	outcome [8]	outcome [9]	outcome [2]	outcome [3]	AC50 [9]	AC50 [10]	outcome [10]	AC50 [6]	AC50 [1]	AC50 [8]
CCCOC(=O)c1ccc(O)cc1	inactive	–	–	121 µM (active)	inactive	26.1 µM (active)	inactive	inactive	48.2 µM (active)	inactive	inactive	inactive	–	inactive	79.3 µM (active)	25.2 µM (active)	inactive	–	–	–
O=C(/C=C/c1ccc(O)cc1)CC(=O)/C=C/c1ccc(O)cc1	–	–	–	77.7 µM (active)	–	18.9 µM (active)	–	inactive	62 µM (active)	–	–	inactive	inactive	inactive	–	–	inactive	–	49.4 µM (active)	100 µM (active)
CCc1ccc(CCOc2ccc(CC3SC(=O)NC3=O)cc2)nc1 (centres undefined)	inactive	–	–	–	inactive	–	inactive	inactive	–	inactive	inactive	inactive	inactive	inactive	–	–	–	–	–	–
ClC1=C(Cl)C(Cl)(Cl)C(Cl)=C1Cl	inactive	–	16.9 µM (active)	11.1 µM (active)	inactive	6.59 µM (active)	inactive	inactive	–	inactive	inactive	inactive	–	inactive	–	21.4 µM (active)	inactive	8.81 µM (active)	–	–
c1ccc2cc3c(ccc4ccccc43)cc2c1	inactive	–	–	–	inactive	1.7 µM (active) and 1.25 µM (active) and 3.19 µM (active)	inactive	–	2.33 µM (active)	inactive	inactive	inactive	inactive	inactive	–	–	inactive	–	–	–
c1ccc2c(c1)Cc1ccccc1-2	inactive	–	–	–	inactive	–	inactive	inactive	–	inactive	inactive	inactive	inactive	inactive	–	–	inactive	–	–	–
O=c1c(-c2ccc(O)cc2)coc2cc(O)ccc12	inactive	–	100 µM (active) and 75.6 µM (active)	–	–	–	inactive	inactive	–	inactive	inactive	inactive	inactive	inactive	–	–	inactive	69.7 µM (active)	–	–
CCCCC(CC)COC(=O)CCCCC(=O)OCC(CC)CCCC (centres undefined)	inactive	–	–	–	inactive	–	inactive	–	–	inactive	inactive	inactive	inactive	inactive	–	–	inactive	87.3 µM (active)	–	–
CCc1nn(C2CCCCC2)c2cc(C3(C#N)CCC(C(=O)O)CC3)ccc12 (centres undefined)	inactive	–	–	–	inactive	129 µM (active)	–	inactive	–	inactive	inactive	inactive	inactive	inactive	–	0.941 µM (active)	–	–	–	–
Cc1cc(CCN2CCN(c3nsc4ccccc34)CC2)cc2c1NC(=O)CC2(C)C	inactive	–	7.43 µM (active)	–	inactive	2.82 µM (active)	–	inactive	3.21 µM (active)	–	inactive	inactive	inactive	–	–	3.74 µM (active)	–	–	–	–
CC(=O)NC1(c2cccc(F)c2)CCN(CC[C@@]2(c3ccc(Cl)c(Cl)c3)CN(c3ccccc3)C(=O)CO2)CC1	inactive	46.6 µM (active)	54.7 µM (active)	45.2 µM (active)	–	37.2 µM (active)	–	inactive	14.5 µM (active)	–	inactive	–	–	–	61.8 µM (active)	62 µM (active)	–	–	–	–
C=C(C)C(=O)OCCC(F)(F)C(F)(F)C(F)(F)C(F)(F)C(F)(F)C(F)(F)F	inactive	–	–	–	inactive	–	inactive	inactive	–	inactive	inactive	inactive	inactive	inactive	–	–	–	54.4 µM (active)	–	–
COC(=O)CCCCC(=O)OC	inactive	–	–	–	inactive	–	inactive	inactive	–	inactive	inactive	inactive	inactive	inactive	–	–	inactive	–	–	–
OC1CCCCC1	inactive	–	–	–	inactive	–	inactive	inactive	–	inactive	inactive	inactive	inactive	inactive	–	–	inactive	–	–	–
O=C(O)Cc1cc(I)c(Oc2cc(I)c(O)c(I)c2)c(I)c1	inactive	18.3 µM (active)	29.1 µM (active) and 17.8 µM (active)	22.4 µM (active) and 16.7 µM (active)	–	14.9 µM (active)	inactive	inactive	16.5 µM (active) and 122 µM (active)	–	inactive	inactive	inactive	–	51 µM (active)	41.1 µM (active) and 32.5 µM (active)	–	89.3 µM (active)	–	121 µM (active)
CCN(CC)CCNc1ccc(CNC=O)c2sc3ccc(OC)cc3c(=O)c12	inactive	0.53 µM (active)	0.879 µM (active)	–	inactive	–	inactive	inactive	0.216 µM (active)	–	–	–	–	–	0.505 µM (active)	0.457 µM (active)	–	–	–	0.496 µM (active)
CCCCC[C@H](O)CC(=O)CCc1ccc(O)c(OC)c1	inactive	–	–	–	inactive	–	inactive	inactive	–	inactive	–	inactive	inactive	inactive	–	–	inactive	–	–	79.2 µM (active)
